For 40 sequences, PBM binding z-score results are on record in the supplement of paper PMC6555819.

In one assay the test system is PPARg DBDmut:RXRa IVT, anti-PPARg (DBD mutation: PPARg1 K132A/R137A, NR concentration 270 nM, RXRa partner concentration 90 nM). Briefly: PBM binding z-score (relative to random genomic background probes); higher = stronger binding; sequences stand for … in GC…GCGATTGACAGCGTAGAATGAAGG
A digest of the protocol: (§1)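 On custom Agilent 4×180K arrays, double-stranded probes with 34-nt variable regions carried direct-repeat seeds, single-nucleotide variants, half-site ablations or random human genomic background. Ligand-free nuclear receptor dimers were applied for 1 h, and binding was read with antibodies against each partner (one per run). Binding z-scores come from regression-normalized fluorescence, with the random background probes as reference.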
As for CCTCGGAGGACATAAGGTCAGAGCTGTCCGCTTT, the PBM binding z-score was -1.

In turn, CGTCAAAGTTCAAGGTAAGGTAACAGAAAGCAGC gave a PBM binding z-score of 0.246.

On to TTACCAAGGTGAAGGTCGTTGTTCCCTCTGTAGA, for which the PBM binding z-score is -0.665.

Regarding CAGCCTAGGTCAGGGCCAGTTTAGGAGGAACGTT, the PBM binding z-score is -1.02.

The sequence ATGTCTAGGTAACAAGTTCAGTGAAAGAGAGGAC registered a PBM binding z-score of 1.24.

In turn, GGAACGAGGGAATTCGAGTTGATAGCATGGCGAT returned a PBM binding z-score of -0.28.

CCTCGGAGGACAACAGGCGGTCAGAGCTGCCAGA registered a PBM binding z-score of -1.43.

CCTCGCAGGACAGAAGGTCAGAGCTGTCCGCTTT registered a PBM binding z-score of -2.21.

The sequence GCTATTAGTTGAAAGGGCAAGCGAATGATTCTCG came in with a PBM binding z-score of -0.251.

The sequence CCTAGCAGGCCAGGGTCACTCAAGCATTTCGCTT gave a PBM binding z-score of -0.961.

For CGTCCTAGGTCAATGCTAGGTCAGTGAAAGCATT, the PBM binding z-score was -0.391.

CCTACAGGGTCAGCTAGGCCAGAGTAGGGACGGC: the PBM binding z-score was -0.42.

Take TGAATGAGGTTATAAGATCATGGAACGTTGCAAA: the PBM binding z-score stood at 1.44.

Regarding CCTTACGGGTCAAGGTTATAGCACGGGTGGTACG, the PBM binding z-score turned out to be 0.0487.

Consider ACAGACATGTGAGTGAAGGTAACTCAGCTGGACG, for which the PBM binding z-score was -0.0972.

On to TCTTGTAGATCAACAGGAAGTTAAGAAAGATCGA, for which the PBM binding z-score stood at 0.464.

As to TCACGGAGGACACGAAGGTCAGAGCTTTCCAGAG, the PBM binding z-score was -1.19.

GCTAGTTGGTCAGTAAAAGGTTACACACCGGTCG: the PBM binding z-score is -0.658.

Another assay relates to PPARg DBDmut IVT, anti-PPARg (DBD mutation: PPARg1 K132A/R137A, NR concentration 270 nM). The description is as above. A digest of the protocol:
as §1
In turn, GATACAGGGTCAGCTAGAGTCCAGAGTATGGAAA gave a PBM binding z-score of 0.0344.

For AGGATGAGGTTAAGATCAGGGAAACAGAATACAT, the PBM binding z-score worked out at 0.516.

Sequence CCGAGTAGGTTATGGGGCATTCGGGCAACGGTGA displayed a PBM binding z-score of -0.259.

For TCATAAAGGTAAACAGGTGAAAGTCCGTAAGTTA, the PBM binding z-score is 0.863.

ACAGACAGGGGAGTGAAGGTAACTCAGCTGGACG displayed a PBM binding z-score of -0.386.

CATACAGGGTCAGCTAGGCGAGAGTAGGGACGGC registered a PBM binding z-score of 0.468.

Take GCGACTGGGGCAAATCAGGTTACCATAAGGTTGG: the PBM binding z-score is -0.972.

Turning to ACTAGCAGGCCAAGTTTGGTTCACTCAAACAAAG, the PBM binding z-score was -0.415.

CCTAGTTTGTCAAGGTCACACACGCTATAGGTAC showed a PBM binding z-score of 1.48.

For the sequence CCTACTGGGCCAAAAGTCATTGATTCCAATGCTC, the PBM binding z-score was -0.159.

TCTAGTTGGGCAAAGGTCACACACTCGAAATGCG came in with a PBM binding z-score of 1.14.

Sequence TCTCGGAGGACACGAAGCTCAGAGCTTTCCAGAG came in with a PBM binding z-score of -1.14.

ATCTCTAGGTAACCAAGTTCAATGAATGCCGAAC showed a PBM binding z-score of 1.22.

With ACTATTAGTTGACTTAGTGCAACCGATACGACGC, the PBM binding z-score came out at 0.707.

Consider CTCGACAGGTCGTGCTCAGGTGAGTATACCAAAC, for which the PBM binding z-score is -0.0221.

In turn, TCTTGTAAATCAGCAGGTTAAGAAAGCTGGCCAA came in with a PBM binding z-score of -0.222.

Sequence CCGACTGGGGCAGAAAGGTTAACATACCATCCGG came in with a PBM binding z-score of -1.36.

CCTACTGGGCCATTCAGAGGTCTTTGATCATATG: the PBM binding z-score is -0.677.

CCTCGGAGGACCACAGGAGGTCAGAGCTGCCAGA had a PBM binding z-score of -1.46.

On to ATCTCTAGGTAAAGAGAGTTCAGTGAATGCAAAT, for which the PBM binding z-score came to 0.197.

Turning to TCTTGGAGATCAACAGGAGGTTAAGAAAGATCGA, the PBM binding z-score turned out to be 0.526.

Take CCTCGGAGGAAAGAAGGTCAGAGCTGTCCGCTTT: the PBM binding z-score was -1.68.

CCTCGGAGGACATAAGGTCAGAGCTGTCCGCTTT registered a PBM binding z-score of -1.59.

CGTCAAAGTTCAAGGTAAGGTAACAGAAAGCAGC showed a PBM binding z-score of 0.255.

The sequence TTACCAAGGTGAAGGTCGTTGTTCCCTCTGTAGA showed a PBM binding z-score of -0.042.

The sequence CAGCCTAGGTCAGGGCCAGTTTAGGAGGAACGTT returned a PBM binding z-score of -1.5.

ATGTCTAGGTAACAAGTTCAGTGAAAGAGAGGAC: the PBM binding z-score is 0.999.

As for GGAACGAGGGAATTCGAGTTGATAGCATGGCGAT, the PBM binding z-score stood at 0.0147.

The sequence CCTCGGAGGACAACAGGCGGTCAGAGCTGCCAGA registered a PBM binding z-score of -1.37.

The sequence CCTCGCAGGACAGAAGGTCAGAGCTGTCCGCTTT came in with a PBM binding z-score of -1.7.

GCTATTAGTTGAAAGGGCAAGCGAATGATTCTCG registered a PBM binding z-score of 0.055.

Turning to CCTAGCAGGCCAGGGTCACTCAAGCATTTCGCTT, the PBM binding z-score was -1.38.

On to CGTCCTAGGTCAATGCTAGGTCAGTGAAAGCATT, for which the PBM binding z-score was -0.333.

In turn, CCTACAGGGTCAGCTAGGCCAGAGTAGGGACGGC registered a PBM binding z-score of -1.17.

TGAATGAGGTTATAAGATCATGGAACGTTGCAAA came in with a PBM binding z-score of 0.209.

With CCTTACGGGTCAAGGTTATAGCACGGGTGGTACG, the PBM binding z-score was -0.257.

For ACAGACATGTGAGTGAAGGTAACTCAGCTGGACG, the PBM binding z-score is -0.0853.

TCTTGTAGATCAACAGGAAGTTAAGAAAGATCGA displayed a PBM binding z-score of 0.377.

Sequence TCACGGAGGACACGAAGGTCAGAGCTTTCCAGAG had a PBM binding z-score of -0.604.

GCTAGTTGGTCAGTAAAAGGTTACACACCGGTCG yielded a PBM binding z-score of -0.197.

The next assay deals with PPARg homodimer (NR concentration 180 nM). Described as above. A digest of the protocol: as §1
As to GATACAGGGTCAGCTAGAGTCCAGAGTATGGAAA, the PBM binding z-score came out at 1.83.

For AGGATGAGGTTAAGATCAGGGAAACAGAATACAT, the PBM binding z-score came to 1.27.

CCGAGTAGGTTATGGGGCATTCGGGCAACGGTGA gave a PBM binding z-score of 0.492.

For TCATAAAGGTAAACAGGTGAAAGTCCGTAAGTTA, the PBM binding z-score turned out to be 1.24.

For the sequence ACAGACAGGGGAGTGAAGGTAACTCAGCTGGACG, the PBM binding z-score amounted to 0.229.

As for CATACAGGGTCAGCTAGGCGAGAGTAGGGACGGC, the PBM binding z-score turned out to be 1.41.

As to GCGACTGGGGCAAATCAGGTTACCATAAGGTTGG, the PBM binding z-score worked out at 0.782.

ACTAGCAGGCCAAGTTTGGTTCACTCAAACAAAG registered a PBM binding z-score of -0.521.

For the sequence CCTAGTTTGTCAAGGTCACACACGCTATAGGTAC, the PBM binding z-score came to 4.48.

Consider CCTACTGGGCCAAAAGTCATTGATTCCAATGCTC, for which the PBM binding z-score was 0.216.

Consider TCTAGTTGGGCAAAGGTCACACACTCGAAATGCG, for which the PBM binding z-score turned out to be 5.11.

The sequence TCTCGGAGGACACGAAGCTCAGAGCTTTCCAGAG gave a PBM binding z-score of -0.926.

In the case of ATCTCTAGGTAACCAAGTTCAATGAATGCCGAAC, the PBM binding z-score is 1.22.

Take ACTATTAGTTGACTTAGTGCAACCGATACGACGC: the PBM binding z-score amounted to 0.732.

On to CTCGACAGGTCGTGCTCAGGTGAGTATACCAAAC, for which the PBM binding z-score was determined as 0.723.

TCTTGTAAATCAGCAGGTTAAGAAAGCTGGCCAA registered a PBM binding z-score of 0.0187.

Sequence CCGACTGGGGCAGAAAGGTTAACATACCATCCGG returned a PBM binding z-score of 1.53.

For CCTACTGGGCCATTCAGAGGTCTTTGATCATATG, the PBM binding z-score was determined as 0.234.

Take CCTCGGAGGACCACAGGAGGTCAGAGCTGCCAGA: the PBM binding z-score was 1.3.

For the sequence ATCTCTAGGTAAAGAGAGTTCAGTGAATGCAAAT, the PBM binding z-score is 0.502.

For the sequence TCTTGGAGATCAACAGGAGGTTAAGAAAGATCGA, the PBM binding z-score was -0.163.

CCTCGGAGGAAAGAAGGTCAGAGCTGTCCGCTTT came in with a PBM binding z-score of 1.32.

Consider CCTCGGAGGACATAAGGTCAGAGCTGTCCGCTTT, for which the PBM binding z-score came to 1.72.

The sequence CGTCAAAGTTCAAGGTAAGGTAACAGAAAGCAGC showed a PBM binding z-score of 1.61.

In turn, TTACCAAGGTGAAGGTCGTTGTTCCCTCTGTAGA yielded a PBM binding z-score of 0.635.

Regarding CAGCCTAGGTCAGGGCCAGTTTAGGAGGAACGTT, the PBM binding z-score turned out to be 0.437.

Take ATGTCTAGGTAACAAGTTCAGTGAAAGAGAGGAC: the PBM binding z-score was 0.836.

With GGAACGAGGGAATTCGAGTTGATAGCATGGCGAT, the PBM binding z-score was -0.611.

In turn, CCTCGGAGGACAACAGGCGGTCAGAGCTGCCAGA returned a PBM binding z-score of -0.158.

CCTCGCAGGACAGAAGGTCAGAGCTGTCCGCTTT: the PBM binding z-score is 1.13.

For GCTATTAGTTGAAAGGGCAAGCGAATGATTCTCG, the PBM binding z-score was found to be 1.28.

Take CCTAGCAGGCCAGGGTCACTCAAGCATTTCGCTT: the PBM binding z-score came to 1.04.

Consider CGTCCTAGGTCAATGCTAGGTCAGTGAAAGCATT, for which the PBM binding z-score was 2.76.

CCTACAGGGTCAGCTAGGCCAGAGTAGGGACGGC displayed a PBM binding z-score of 1.25.

As for TGAATGAGGTTATAAGATCATGGAACGTTGCAAA, the PBM binding z-score is -0.119.

As to CCTTACGGGTCAAGGTTATAGCACGGGTGGTACG, the PBM binding z-score worked out at 1.58.

Take ACAGACATGTGAGTGAAGGTAACTCAGCTGGACG: the PBM binding z-score is -0.419.

TCTTGTAGATCAACAGGAAGTTAAGAAAGATCGA returned a PBM binding z-score of -0.378.

TCACGGAGGACACGAAGGTCAGAGCTTTCCAGAG showed a PBM binding z-score of 1.45.

GCTAGTTGGTCAGTAAAAGGTTACACACCGGTCG showed a PBM binding z-score of 1.27.
